Assay in all cases: NCI-60 one-dose screen, 48 h (100 = growth as untreated, 0 = no growth, -100 = all killed)
Details in all cases: 10 µM unless noted

Experiment [1] concerns NCI-H23 lung.
Experiment [2] has as its system NCI-H226 lung.
The test system of experiment [3] is NCI-H322M lung.
The subject of experiment [4] is HOP-62 NSCLC.
For experiment [5], the system named is NCI-H460 lung.
The subject of experiment [6] is NCI-H522 lung.
Experiment [7] deals with A549/ATCC NSCLC.
For experiment [8], the system named is 786-0 renal.
In experiment [9] the test system is COLO 205 colon.
For experiment [10], the system named is DU-145 prostate.
For experiment [11], the system named is K-562 leukemia.
The test system of experiment [12] is MALME-3M melanoma.
Experiment [13] relates to MDA-MB-231 breast.
Experiment [14] deals with RXF 393 renal.
Experiment [15] concerns SF-268 CNS.
The subject of experiment [16] is SF-295 CNS.
For experiment [17], the system named is SF-539 CNS.
For experiment [18], the system named is UACC-257 melanoma.
Experiment [19] deals with M14 melanoma.

This is part of a sample that, as a whole, favours compounds with a hit. Of some 83,000 tested, about 20% had one in any assay.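 Interpretation: 100, growth as untreated; towards 0, rising growth inhibition; 0, no net growth; 0 to -100, cell death. Compounds scoring below 10 were considered active.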 Values without a mark were called inactive. Active and inactive are the calls of the source.

`CC(C)c1ccc(NCc2cn(-c3ccc(C(=O)O)cc3)nc2-c2cc(C(F)(F)F)cc(C(F)(F)F)c2)cc1`: the growth in experiment [1] is 83.2%; in experiment [2] it was 85.8%; in experiment [3], 85.1%; in [4], 94.9%; in experiment [5] it was 83%; in [6], 85%. The growth is 79.8% in experiment [7]; 90.7% in experiment [8]; 96.5% in [9]; 89.6% in [10]; 79.8% in [11]; 71% in experiment [12]. The growth in experiment [13] was 91.8%; in experiment [14], 97.2%; in experiment [15], 88.1%; in experiment [16] it was 98.5%; in [17] it was 83.6%; in [18], 94.9%. For the same compound, in experiment [19], the growth was 86%.
For the compound `Cc1cc(-c2ccc(Cl)cc2)n(Cc2nnc(SCC(=O)Nc3ccc(S(N)(=O)=O)cc3)n2C2CCCCC2)n1`, the growth is 99.4% in experiment [1]; 93.5% in experiment [2]; 97.2% in experiment [3]; 114% in experiment [4]; 105% in [5]; 99.8% in [6]. In addition, the growth in experiment [7] was 98.4%; in experiment [8] it was 108%; in experiment [9], 116%; in experiment [10], 117%; in experiment [11], 104%; in experiment [12], 87%. Moreover, the growth in experiment [13] is 106%; in experiment [14], 110%; in [15], 113%; in experiment [16] it was 98%; in experiment [17], 103%; in experiment [18], 101%. The growth in [19] was 99.8%.
As to `C[C@@H]1C[C@H]2C(=O)O[C@@H](C)C(NC(=O)[C@H](Cc3cc(F)cc(F)c3)NC(=O)Nc3ccc(Cl)cc3F)C(=O)N3CCC[C@H]3C(=O)N3CCCC[C@H]3C(=O)N[C@@H](CO)C(=O)N2C1` (some centres not stated), the growth in [1] is 37.9%; in experiment [2] it was -4.63% (active); in experiment [3], 48.6%; in experiment [4], 33.4%; in experiment [5], 14.5%; in experiment [6], 19.4%. Also, the growth is 26.2% in experiment [7]; 42.2% in experiment [8]; -23% (active) in experiment [9]; 26.2% in experiment [10]; 23.6% in experiment [11]; 46.3% in [12]. The growth in [13] was 35.2%; in experiment [14], -10.3% (active); in [15], 31.7%; in experiment [16] it was 20%; in experiment [17] it was 36.2%; in experiment [18], 15.8%. For the same compound, the growth in experiment [19] is 20.7%.
Regarding `COc1ccc2[nH]cc(/C=N/Nc3nc4ccccc4s3)c2c1`, the growth in experiment [1] is 67.6%; in experiment [2], 75.6%; in experiment [3], 79.2%; in experiment [4] it was 62.9%; in experiment [5], 32.1%; in experiment [6] it was 28.5%. The growth was 52.4% in experiment [7]; 52.9% in [8]; 80.4% in experiment [9]; 60.3% in experiment [10]; 24.3% in [11]; 98.4% in [12]. For the same compound, the growth was 67.2% in experiment [13]; 60.8% in experiment [14]; 55.9% in experiment [15]; 58.5% in experiment [16]; 70.5% in [17]; 81.9% in [18]. In addition, the growth in [19] is 52%.
Regarding `COC(=O)c1[nH]nc2c1C1(C(=O)N(C)c3ccccc31)C(C#N)=C(N)O2` (configuration not stated), the growth in experiment [1] was 93.4%; in [2], 99.2%; in experiment [3], 94.1%; in experiment [4], 118%; in experiment [5], 106%; in experiment [6], 99.5%. Further, the growth in experiment [7] is 101%; in experiment [8], 102%; in experiment [9] it was 110%; in experiment [10], 102%; in experiment [11], 113%; in [12], 103%. Moreover, the growth in experiment [13] was 107%; in experiment [14] it was 114%; in [15] it was 97.3%; in experiment [16], 118%; in experiment [17] it was 96.5%; in experiment [18], 103%. Also, the growth in experiment [19] was 104%.
`Cc1cc(C)c2sc(=O)n(Cc3nnc(SCCC(=O)O)o3)c2n1`: the growth in [1] was 101%; in experiment [2], 94.5%; in [3], 98%; in experiment [4] it was 98.2%; in experiment [5] it was 105%; in experiment [6] it was 100%. Moreover, the growth in [7] is 104%; in experiment [8], 104%; in experiment [9], 124%; in experiment [10], 108%; in [11], 94.2%; in experiment [12], 99.2%. In addition, the growth in [13] is 97.5%; in [14], 89.2%; in experiment [15] it was 99.2%; in experiment [16] it was 101%; in experiment [17], 98.8%; in experiment [18], 101%. Besides, the growth in [19] was 104%.
On to `N/C(=N\C(N)=N\c1nc2ccccc2s1)c1ccncc1Cl`, for which the growth in experiment [1] was 33.9%; in experiment [2], 67.8%; in experiment [3], 80.6%; in experiment [4], 51.6%; in experiment [5], 23.4%; in experiment [6] it was 18.4%. The growth in experiment [7] was 71%; in experiment [8], 42.7%; in experiment [9], 50.4%; in experiment [10] it was 45.7%; in [11] it was 17.1%; in experiment [12] it was 45.7%. For the same compound, the growth in experiment [13] is 45%; in experiment [14], 8.87% (active); in experiment [15] it was 52.6%; in [16], -22.2% (active); in experiment [17], 7.8% (active); in [18] it was 79.7%. Also, in [19], the growth is 32.4%.
As to `COc1cc2oc(-c3cccc(N)c3)cc(=O)c2c(OC)c1OC`, the growth was 110% in [1]; 99.9% in experiment [2]; 102% in experiment [3]; 115% in [4]; 106% in [5]; 97.4% in experiment [6]. In addition, the growth in experiment [7] was 101%; in [8], 94.1%; in experiment [9], 126%; in [10] it was 108%; in experiment [11] it was 107%; in experiment [12], 101%. Moreover, the growth in [13] was 100%; in [14], 117%; in [15], 104%; in [16] it was 93.4%; in experiment [17] it was 99.6%; in experiment [18], 119%. Also, the growth in [19] is 111%.

The values are drawn from PubChem BioAssay (NCI).
